Screens from PubChem BioAssay.
Shown is part of a subset that was picked to be rich in hits.
ST2 inh – inhibitors of human ST2 (IL1RL1) binding to IL-33, primary screen, biochemical, AlphaLISA | Interleukin-1 receptor-like 1 (Homo sapiens), Q01638 | AlphaLISA ST2-Fc/biotin-IL-33 interaction, 1 h | inhibition, % for hits at 17 µM | 2.3% of 78,000 active; in the data active means inhibition above about 30%
Target sequence (Q01638 whole entry, looked up): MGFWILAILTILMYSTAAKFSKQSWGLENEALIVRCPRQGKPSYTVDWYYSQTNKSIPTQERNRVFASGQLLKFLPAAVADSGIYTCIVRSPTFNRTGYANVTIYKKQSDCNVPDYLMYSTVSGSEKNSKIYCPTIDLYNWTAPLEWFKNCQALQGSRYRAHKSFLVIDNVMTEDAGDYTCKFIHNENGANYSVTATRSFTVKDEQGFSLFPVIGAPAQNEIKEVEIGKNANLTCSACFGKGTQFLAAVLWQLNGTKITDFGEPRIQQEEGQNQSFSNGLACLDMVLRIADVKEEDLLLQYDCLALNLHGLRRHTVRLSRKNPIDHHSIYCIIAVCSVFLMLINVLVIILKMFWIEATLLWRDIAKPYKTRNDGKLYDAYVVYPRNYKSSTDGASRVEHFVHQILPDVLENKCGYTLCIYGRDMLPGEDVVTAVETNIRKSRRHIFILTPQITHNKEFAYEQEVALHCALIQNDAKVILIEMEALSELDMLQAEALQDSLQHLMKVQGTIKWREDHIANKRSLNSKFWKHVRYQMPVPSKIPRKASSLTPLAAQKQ
An asterisk follows results filed as active; i = inactive; ! = not confirmed by another sample.

SMILES | ST2 inh
O=C(N=c1scc(-c2ccc(Cl)cc2)n1Cc1ccco1)c1ccccc1 | i
CN(C(=O)N1CCN(C(=O)N(C)c2ccccc2)CC1)c1ccccc1 | i
COc1cc2c(cc1CN1CC3(CCNCC3)CC1C(=O)O)OCO2 (stereo not drawn) | i
CCOc1ccc(N2CC(NC(=O)Cc3cccs3)CC2=O)cc1 (stereo not drawn) | i
Cn1c(=O)c(/C=C/c2cccs2)nc2ccccc21 | 36%*
O=C(O)c1cccc(NS(=O)(=O)c2cccc(C(=O)Nc3ccccc3)c2)c1 | i
COc1ccc(C2CC(C3C(=O)c4ccccc4C3=O)=NN2)cc1 (stereo not drawn) | 36%*
C=CCNC(=O)Nc1nc2c(s1)C[C@]1(C)CC[C@@H]3[C@H](OC(=O)[C@H]3C)[C@H]1[C@@H]2C | 34%*
CCOC(=O)Cn1c(=O)oc2cc(Cl)ccc21 | i
CN1CCN(c2nc(-c3cccs3)cc(C(F)(F)F)n2)CC1 | i
COc1ccc(OC)c(-c2cc(C(=O)Nc3sc4c(c3C#N)CCC4)no2)c1 | i
CN1CCC2(CC1)CN(C(=O)c1cc(-c3ccc(O)cc3)n[nH]1)CCCN2C | i
CCOc1ccc(C(=O)Nc2ccc3nn(-c4ccc(OC)c(Cl)c4)nc3c2)cc1[N+](=O)[O-] | 40%*
CC(c1nccs1)N(C)C(=O)c1ccc(-n2cnnc2)cc1 (stereo not drawn) | i
CCN1CCN(C(=O)c2cc(=O)c3ccccc3o2)C(C)C1=O (stereo not drawn) | i
NC12C[C@H]3C[C@@H](C1)CC(CC(=O)O)(C3)C2 | i
O=[N+]([O-])c1cc2c(cc1CN1CCN(c3cccc(Cl)c3)CC1)OCO2 | 36%*
CN1CCCN(Cc2coc3c(Cl)cc(Cl)cc3c2=O)CC1 | i
CC(=O)n1cc(/C=C2\N=C(c3cccc(C)c3)OC2=O)c2cc(Br)ccc21 | i
CCC/C=C/c1ccc(C(=O)NCC)cn1 | i
O=C(CN1C(=O)/C(=C\c2ccc(Cl)cc2)Sc2ccccc21)NCc1ccccn1 | 42%*
COc1ccc(/C=C(\C#N)c2nc(-c3cccc([N+](=O)[O-])c3)cs2)cc1O | 35%*
COc1ccc(N=Cc2c(C)c(Cl)c(C)c([N+](=O)[O-])c2O)cc1OC | i
NC(=O)C1CCN(c2nc(O)c(C3=c4ccccc4=NC3=O)s2)CC1 | i
COc1cccc(C(=O)Nc2ccccc2C(=O)NC2CCCCC2)c1 | i
SMILES | ST2 inh
Cc1ccc(-c2noc(CCC(=O)N3CCC(C)CC3)n2)cc1 | i
Cc1c(C(c2ccccc2)c2c(C)n(C)n(-c3ccccc3)c2=O)c(=O)n(-c2ccccc2)n1C | i
N#C/C(=C\c1ccco1)c1nc(-c2cc3cc(Br)ccc3oc2=O)cs1 | i
Cc1ccc(C2=NN(C(=O)CCC(=O)O)C(c3ccc(Br)cc3)C2)cc1 (stereo not drawn) | 38%*!
C=CCNc1ccccc1C(=O)N(CC)CC1CCOCC1 | i
CN1C(=O)c2ccc(NC(=O)CN3C(=O)c4ccccc4S3(=O)=O)cc2C1=O | i
O=C(c1ccccc1)N(c1ccc(F)cc1)C1C=CS(=O)(=O)C1 (stereo not drawn) | i
CCOc1cc(Br)cc(C=O)c1O | i
COc1cc(CN2CCN(c3ccccc3OC)CC2)c([N+](=O)[O-])cc1OC | i
Cc1ccc2[nH]c(CN(C)Cc3nc(-c4cccnc4)no3)nc2c1C | i
COc1ccc(Nc2cc(C)nc3c(C)c(C)ccc23)cc1OC | i
O=C(Nc1cccc2nsnc12)c1ccc(-c2ccc(Br)cc2)o1 | 31%*
CCn1c2ccccc2c2cc(NS(=O)(=O)c3ccc(OC)cc3)ccc21 | i
O=C(c1ccccc1F)N1CCN=C1SCc1ccc(Br)cc1 | i
O=C1CCCN1CC1CCCN(Cc2ccc(-c3ccccn3)cc2)C1 (stereo not drawn) | i
NC(=S)c1ccc[n+]([C@@H]2O[C@H](COP(=O)([O-])OP(=O)(O)OC[C@H]3O[C@@H](n4cnc5c(N)ncnc54)[C@H](OP(=O)(O)O)[C@@H]3O)[C@@H](O)[C@H]2O)c1 | i
O=C(CSc1n[nH]c(-c2ccccc2)n1)c1ccc(F)cc1 | i
O=C(NCc1ccco1)c1ccc2c(c1)N(Cc1cccc(Cl)c1)C(=O)CS2 | i
N#C/C(=C\c1ccc(Cl)cc1)c1nc(-c2ccccc2)cs1 | 51%*
COc1cccc(/C=C2/C(=O)NN(c3ccc(C)c(Cl)c3)C2=O)c1OCC#N | i
COCc1nc(N(C)Cc2cc(-c3cccnc3)no2)c2cnn(C)c2n1 | i
c1ccc(CCCN2CCOCC2)cc1 | i
COc1ccc(C2SCCN2S(=O)(=O)c2ccc([N+](=O)[O-])cc2)cc1OC (stereo not drawn) | i
COc1ccc(-c2nnc(NC(=O)c3ccc(Br)cc3)s2)cc1 | i
Cc1ccc(SC2CCN(C(=O)C3CCC(=O)N(CCN4CCOCC4)C3)CC2)cc1 (stereo not drawn) | i
SMILES | ST2 inh
N#C/C(=C\c1ccc(Cl)cc1)c1nc(C2CC2)cs1 | 66%*
CN(C)c1ccc(C(O)(c2ccc(N(C)C)cc2)c2ccc(N(C)C)cc2)cc1 | 97%*
Cc1nc2c(c(=O)[nH]1)CCN(C(=O)c1cc(-n3cccn3)ccc1Cl)C2 | i
O=C(NC1CCCC1)c1ccc2c(c1)ncn2C1CCCC1 | i
CCc1ccc(-c2nc(CN3CCC(C(=O)NCCN4CCCC4)CC3)c(C)o2)cc1 | i
CN(C(=O)Cn1c(=O)n(-c2ccc(F)cc2F)c(=O)c2sccc21)c1ccccc1 | 47%*
NC(=O)c1ccc(NC(=O)c2ccccc2)cc1 | i
